Screens: PubChem, National Center for Advancing Translational Sciences (NCATS)
The entries come from a sample that favours hits as a whole.
PGK inhibitor: inhibitors of T. brucei phosphoglycerate kinase; P07378; PGK/GAPDH coupled, Kinase-Glo luminescence, 60 min; Potency, µM (titrated, usually from 57.5 µM), without a hit: top-dose activity change, negative = inhibition, hits mostly inhibitors; 380,000 compounds, 0.043% hits; further: potency means the concentration at half of the fitted maximal effect; nearly all actives have a fitted effect of over 60% in size
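Recombinant glycosomal PGK reaction used 1,3-bisphosphoglycerate generated in-well by GAPDH (100nM final) in 100mM TEA pH 7.6, 5mM MgCl2, 0.01% Tween-20. After 60 minutes at room temperature, ATP was read by Kinase-Glo Plus luminescence end-point.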
PI5P4Ka inh: PI5P4K alpha (human) kinase inhibition; P48426; PI5P4Kalpha enzyme, ADP-Glo luminescence, 60 min; hits give low values; max response, %; 330,000 compounds, 1.2% hits; AID 652105; active means max response of -50% or lower; inconclusive means between -30% and -50%; inactive means -30% or higher; further: value at the top dose of about 77 µM
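Single end-point luminescence (ADP-Glo) quantified ADP from PI5P4Kalpha turnover; ATP 5 microM final, 1 h at RT, 0.1% CHAPS and 0.28 mM EGTA in HEPES pH 7.4.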
PI4K2A inh: inhibitors of human PI4K2A. Q9BTU6. purified PI4K2A, ADP-Glo luminescence, 1 h; hits give low values. activity change, negative = inhibition, % at 76.9 µM. 420,000 compounds, 0.13% hits. AID 1346378; in the data active means activity change below about -50%; inconclusive means mostly about -30% to -49%;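 further: -100% = wells without enzyme as full effect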
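ADP-Glo luminescence measured ADP generated by PI4K2A enzyme (4 ug/mL before mixing) with 1.2 mM PI substrate (pre-mix) and 300 microM ATP (pre-mix). Tris pH7.5 buffer with MgCl2, Triton X-100; 1 h reaction at ambient temperature.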
Pin1 inh: inhibitors of human Pin1; Q13526; Pin1 FP peptide displacement, HiFluor488, 10 min; Potency, µM (top dose mostly 115 µM), inactives show at the highest dose activity, negative = inhibition, hits mostly inhibitors; 390,000 compounds, 0.009% hits; active means well fitted inhibition curve with a large enough effect in the polarisation, with a control signal flat, not every such curve was filed as active; inconclusive means small, poorly fitted or top-dose-only effect, or effect the other way, or a change in a side signal; inactive means no such curve, though single readings can be large or run the other way; the % refers to the polarisation; further: potency means the concentration at half of the fitted maximal effect
Target sequence (Q13526 whole entry, looked up): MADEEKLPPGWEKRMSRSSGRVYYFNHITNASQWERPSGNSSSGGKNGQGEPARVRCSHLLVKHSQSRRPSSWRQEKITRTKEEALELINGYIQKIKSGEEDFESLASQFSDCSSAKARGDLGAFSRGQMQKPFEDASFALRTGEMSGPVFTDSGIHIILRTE
Tb PFK inh: T. brucei PFK enzyme inhibition; Potency, µM (highest dose often 57.5 µM), for the others: at the highest dose activity, negative = inhibition, most hits filed as inhibitors; T. brucei PFK, ADP-Glo luminescence; 330,000 compounds, 0.17% hits; O15648;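 further: potency means the concentration at half of the fitted maximal effect; 0% = uninhibited 1x PFK enzyme wells and -100% = no-enzyme wells; nearly all actives have a fitted effect of over 60% in size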
Target sequence (O15648 whole entry, looked up): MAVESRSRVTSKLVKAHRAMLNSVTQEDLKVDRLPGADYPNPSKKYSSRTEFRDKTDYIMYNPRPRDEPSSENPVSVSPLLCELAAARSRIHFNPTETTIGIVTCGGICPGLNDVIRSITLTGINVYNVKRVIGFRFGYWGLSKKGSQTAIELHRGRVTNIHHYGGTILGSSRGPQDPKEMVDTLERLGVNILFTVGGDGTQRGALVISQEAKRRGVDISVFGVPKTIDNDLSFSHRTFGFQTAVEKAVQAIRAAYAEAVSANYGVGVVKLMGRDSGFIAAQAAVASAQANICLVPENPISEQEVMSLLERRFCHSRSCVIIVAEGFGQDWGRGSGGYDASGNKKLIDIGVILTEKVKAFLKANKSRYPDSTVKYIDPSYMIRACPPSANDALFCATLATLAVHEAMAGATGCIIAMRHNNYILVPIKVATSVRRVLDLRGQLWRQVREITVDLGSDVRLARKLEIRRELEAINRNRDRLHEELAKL
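In TEA buffer at pH 8.0 with 5 mM MgCl2, enzyme (1.25 nM) converted F6P (0.5 mM) and ATP (0.1 mM) for 45 min at room temperature. ADP product was read by luciferase luminescence.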
* marks the source's active call; other numbers are inactive results; i = inactive; ? = inconclusive; . = no result given; [ ] = remark or other dose. Unless noted, the call rests on the fitted dose curve; in most records, active means well fitted curve in the direction sought with a large enough effect; inconclusive means small, poorly fitted or top-dose-only effect, or another doubt; inactive means no such curve, though single readings can be large; an effect the other way counts as inactive or inconclusive. Unless noted, on the % scale 0 is the no-effect control and ±100 the full control effect.

SMILES	PGK inhibitor	PI5P4Ka inh	PI4K2A inh	Pin1 inh	Tb PFK inh
O=C(Nc1ccc2c(c1)OCO2)C1Cc2ccccc2CN1S(=O)(=O)c1cccs1 (stereo unspecified)	-2.7%	-72.4*	-26.8	-1.8%	-5.9%
Cc1ccc(-c2csc3ncn(CC#N)c(=O)c23)cc1C	-17.2%	-91.2*	-1.3	19.5%	?
CC1=C(C(=O)OCc2ccccc2)C(c2ccc(C#N)cc2)NC(=O)N1CCCC(=O)O (stereo unspecified)	i	-90.4*	-4.9	-6.1%	-0.7%
CCOC(=O)C1=C(C)N(CCCC(=O)O)C(=O)NC1c1ccccc1Cl (stereo unspecified)	10.6%	-88.5*	1.0	-0.1%	.
COc1ccc(-n2c(SCC(=O)C(C)(C)C)nc3ccsc3c2=O)cc1	0.2%	-11.0	-10.2	-5.7%	-0.9%
Cc1cccc(C)c1NC(=O)CNC(=O)c1ccc(COc2ccccc2)o1	i	0.8	-3.0	3.0%	1.5%
Cc1nn(-c2ccccc2)c2c1C(c1ccc(O)c(O)c1)N1C(=N2)C(Nc2ccccc2)=Nc2ccccc21 (stereo unspecified)	7.7%	-5.4	-0.4	?	0.0%
Cc1ccc(NC(=O)c2cc(N3C(=O)C=CC3=O)ccc2Cl)cc1C	-2.2%	-76.0*	-0.5	5.8%	-14.0%
O=C(/C=C/c1ccco1)NCC(=O)N/N=C/c1ccc(Cl)cc1	-4.4%	-29.5	-3.7	6.3%	0.4%
O=c1[nH]c(/C=C\c2cccc(O)c2)nc(O)c1[N+](=O)[O-]	2.5%	-81.4*	?	.	0.2%
NS(=O)(=O)c1ccc(N=C2C(=O)Nc3ccccc32)cc1	i	0.3	1.5	-2.5%	-0.2%
COc1ccc(N=C2NC(=O)/C(=C\C=C\c3ccco3)S2)cc1	i	-81.0*	?	?	-24.7%
O=C(c1ccc(S(=O)(=O)N2CCCC2)cc1)N1CCC(CN2C(=O)c3cccc4cccc(c34)C2=O)CC1	1.6%	3.2	-0.3	10.1%	2.0%
CC1(C)CC(=O)C2=C(C1)c1c(ccc3ccccc13)NC2c1cc([N+](=O)[O-])cc([N+](=O)[O-])c1O (stereo unspecified)	-13.2%	-58.6*	-0.8	.	?
COc1ccc(Nc2nnc(-c3cc4c(ccc5ccccc54)oc3=O)s2)cc1	.	.	-1.8	0.9%	.
Cc1cc(C)cc(N=Cc2c(O)c3ccccc3oc2=O)c1	-8.7%	2.2	0.7	0.4%	-1.2%
CN(C)C(=O)CSc1ncccc1-c1nc2ccccc2[nH]1	-5.1%	-9.9	-5.7	-12.6%	-9.0%
N#CCCCSc1nnc(-c2ccc(Cl)cc2)n1-c1ccccc1	3.8%[11.5 µM]	.	-1.1	5.6%	-0.5%
CCC(C)C(=O)Nc1nccs1 (stereo unspecified)	i	0.5	-22.6	2.1%	-0.6%
CN(C)c1ccc(-c2[nH][nH]c(=O)c2NC(=O)c2ccccn2)cc1	.	?	-63.6*	.	.
CC(=O)N1CCN(CCN(CC2C(C)C=C(C)CC2C)C(C)=O)CC1 (stereo unspecified)	-2.6%	4.6	3.2	1.3%	-1.8%
CSc1ccc(CN2CCN(S(=O)(=O)Cc3ccccc3)CC2)cc1	3.5%	-10.0	6.4	-8.7%	-0.8%
CCNC(=O)CC1C(=O)N(c2ccc(C)cc2)C(=O)N1CCOC (stereo unspecified)	-2.7%	-7.7	-1.2	-8.5%	6.3%
O=C(CSc1nnc(-c2ccco2)c(-c2ccco2)n1)Nc1ccccc1	?	-84.2*	-25.3	?	?
O=C1OC[C@@H]2CCCN2C(=O)[C@@H](CC(=O)N(CCO)Cc2ccccc2)C/C=C\C[C@@H]1Cc1ccc(F)cc1	-2.4%	7.2	-0.4	0.1%	2.4%
SMILES	PGK inhibitor	PI5P4Ka inh	PI4K2A inh	Pin1 inh	Tb PFK inh
CCOC(OCC)c1nc(N)[nH]c(=O)c1CCCCc1ccccc1	-6.0%	-51.7*	-1.0	7.5%	.
O=C(COC(=O)Cc1ccc(Cl)cc1Cl)NC1CC1	-9.9%	0.2	2.4	-5.0%	2.4%
O=[N+]([O-])c1cc(-c2ccc(/C=N\n3cnnc3)o2)cc([N+](=O)[O-])c1	7.1%	-58.8*	-14.0	-5.4%	?
Cc1cccn2c(=S)[nH]nc12	2.1%	-59.0*	-2.1	9.5%	.
O=C(/C=C\Nc1ccc2c(c1)OCO2)c1ccccn1	?	-18.9	-54.6*	17.2%	-18.8%
CN(C)c1ccc(NC2=C([N+](=O)[O-])CS(=O)(=O)C2)cc1	.	.	-63.1*	.	2.3%
CC(C)(O)C1Cc2cc(/C=C/C(=O)O)c(O)cc2O1 (stereo unspecified)	i	-66.4*	-1.2	13.3%	-25.5%
O=C(Nc1nc2c(Cl)ccc(Cl)c2s1)c1ccco1	5.0%	8.6	-0.2	10.6%	1.0%
CN(Cc1cn(C)nc1-c1ccc(Oc2ccccc2)cc1)Cc1cnc2ccccn12	i	-8.1	3.6	-1.1%	-4.2%
CS(=O)(=O)N(CC(=O)N1CCc2ccccc2C1)c1cccc([N+](=O)[O-])c1	-1.8%	-8.8	5.0	0.7%	?
O=C1C=CC(=O)N1c1ccccc1N1C(=O)C=CC1=O	-8.0%	-88.9*	?	?	.
O=c1oc(-c2ccc(O)c(O)c2)cc2cc(O)cc(O)c12	-7.1%	-66.3*	-4.5	?	?
O=C(O)CSc1nnc(CNc2cccc(C(F)(F)F)c2)n1Cc1ccco1	1.2%	-71.1*	-11.0	-8.0%	-6.4%
Cc1[nH]n(-c2ccccc2)c(=O)c1C=Nc1ccc(S(=O)(=O)N=C(N)N)cc1	i	6.2	-13.9	10.9%	-3.9%
O=C(CSc1nc(-c2ccccc2)nc2c1Cc1ccccc1O2)Nc1ccc(C(=O)O)cc1	?	-63.2*	-1.2	?	?
COc1ccc(/C=N/N=C2/NC(=O)C(CC(=O)O)S2)cc1OCc1ccc(Cl)cc1Cl (stereo unspecified)	-20.7%	-56.1*	-9.9	?	1.0%
CCNC(=O)c1c(NC(=O)C2COc3ccccc3O2)sc2c1CCCC2 (stereo unspecified)	-5.5%	-4.9	3.9	0.6%	0.4%
Cc1ccc(/C=C/c2nc3ccccc3n2S(=O)(=O)c2cccc(Cl)c2)cc1	-3.9%	.	-63.1*	4.5%	.
Cc1ccc(C(=O)n2ncn(C)c2=S)cc1	-6.3%	-63.4*	-3.9	-15.1%	-0.9%
O=C(O)c1ccc(NC2=C/C(=N/S(=O)(=O)c3ccccc3)c3ccccc3C2=O)cc1	-25.8%	?	?	-4.1%	-4.6%
COc1ccc(C(=O)CSc2nnc(-c3ccco3)c(-c3ccco3)n2)cc1	?	-56.9*	-29.6	?	-12.1%
COc1ccccc1OCCOc1ccc(/C=C2\C(=N)N3N=C(S(C)(=O)=O)SC3=NC2=O)cc1	.	-81.3*	-2.6	3.1%	-13.1%
